Unmarked numbers belong to inactive results. Records with an inconclusive call do not appear. Entries that show only a call come without a potency. The source made the active and inactive calls. Unless noted, calls come from the whole dose curve; as a rule, active = well fitted curve in the direction sought with a large enough effect in the repeat runs; inconclusive = weak or mixed curves; inactive = no such curve, though single readings can be large; an effect the other way counts as inactive or inconclusive.
Experiments:
[1] = A CellTox Green Cytotoxicity Assay to monitor cytotoxicity in HepG2 cells - 8 hour (AID 1224890); note: nearly all actives have a fitted effect of over 45% in size; note: potency is the fitted concentration of half-maximal effect
In short: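 First, HepG2 cells (600/well) mixed with reagent were plated; second, after 5 h at 37 C they received compounds via pintool; third, fluorescence was measured at 0 h through 40 h at 8 h intervals.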

[2] = qHTS assay to identify small molecule antagonists of the androgen receptor (AR) signaling pathway using the MDA cell line in the presence of 0.5 nM R1881 - cell viability counter screen (AID 1259242); note: nearly all actives have a fitted effect of over 45% in size
In short: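 qHTS format. MDA-kb2 (MMTV-luc, AR/GR responsive) + cpd + 0.5 nM R1881 final, 16 hr 37C/0% CO2 → CellTiter-Fluor 30 min → fluorescence intensity.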

[3] = target: Androgen receptor (Homo sapiens) (UniProt P10275); assay: qHTS assay to identify small molecule antagonists of the androgen receptor (AR) signaling pathway using the MDA cell line in the presence of 0.5 nM R1881 (AID 1259243); note: nearly all actives have a fitted effect of over 50% in size
Androgen receptor (Homo sapiens), sequence (P10275 whole entry, looked up): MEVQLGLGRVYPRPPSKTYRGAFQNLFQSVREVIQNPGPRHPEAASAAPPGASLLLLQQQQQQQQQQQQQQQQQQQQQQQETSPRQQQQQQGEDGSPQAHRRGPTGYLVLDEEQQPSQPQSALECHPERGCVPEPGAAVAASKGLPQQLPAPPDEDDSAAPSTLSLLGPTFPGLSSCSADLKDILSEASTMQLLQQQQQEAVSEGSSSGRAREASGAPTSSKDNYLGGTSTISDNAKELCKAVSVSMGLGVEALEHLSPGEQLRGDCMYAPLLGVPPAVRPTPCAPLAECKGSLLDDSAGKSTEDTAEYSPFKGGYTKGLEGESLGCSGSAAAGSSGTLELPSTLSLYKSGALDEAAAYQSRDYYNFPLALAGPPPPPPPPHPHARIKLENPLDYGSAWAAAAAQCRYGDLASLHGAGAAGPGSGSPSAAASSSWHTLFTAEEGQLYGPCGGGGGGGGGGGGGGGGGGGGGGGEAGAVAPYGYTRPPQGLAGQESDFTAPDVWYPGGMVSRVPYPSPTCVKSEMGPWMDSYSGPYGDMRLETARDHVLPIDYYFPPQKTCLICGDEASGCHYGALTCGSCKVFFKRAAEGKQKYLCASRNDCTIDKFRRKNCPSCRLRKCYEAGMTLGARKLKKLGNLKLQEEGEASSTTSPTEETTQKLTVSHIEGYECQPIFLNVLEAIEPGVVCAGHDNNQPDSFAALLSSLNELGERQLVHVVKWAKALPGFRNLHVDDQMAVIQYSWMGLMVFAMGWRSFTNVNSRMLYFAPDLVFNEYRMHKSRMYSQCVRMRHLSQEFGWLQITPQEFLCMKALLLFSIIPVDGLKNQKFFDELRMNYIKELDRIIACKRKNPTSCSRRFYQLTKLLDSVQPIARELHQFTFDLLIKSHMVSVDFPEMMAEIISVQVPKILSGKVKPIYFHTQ
In short: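 Antagonist mode quantitative HTS in MDA-kb2 MMTV-luciferase cells, agonist R1881 at 0.5 nM final, 16 hr exposure at 37C and 0% CO2, luminescent detection.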

[4] = qHTS assay to identify small molecule HDAC inhibitors (AID 1259364); note: potency is the fitted concentration of half-maximal effect;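 note: wild-type HCT-116 cells with endogenous class I/II HDAC activity; nearly all actives have a fitted effect of over 45% in size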
In short: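 Quantitative high-throughput format: overnight-seeded HCT-116 cells got compounds for 2 hr at 37C; HDAC-Glo I/II reagent added, 30 min RT, luminescence measured.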

[5] = qHTS assay to identify small molecule HDAC inhibitors - cell viability counter screen (AID 1259365); note: series mostly up to about 92 µM; nearly all actives have a fitted effect of over 50% in size
In short: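 Wild-type HCT-116 cells were seeded at 1,500 per well, incubated overnight at 37 C, then exposed to compounds in DMSO for 2hr. Viability was read by CellTiter-Glo luminescence after 30min at room temperature.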

[6] = qHTS assay to identify small molecule agonists of the sonic hedgehog signaling (Shh) pathway - cell viability counter screen (AID 1259366); note: nearly all actives have a fitted effect of over 50% in size; note: potency is the fitted concentration of half-maximal effect
In short: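 NIH/3T3-derived 3T3 Gli1-Luc cells (stable Gli1-responsive firefly luciferase reporter) were seeded, rested 4 hr at 37 C/5% CO2, then exposed to compounds in DMSO for 24 hr; viability was read by CellTiter-Fluor fluorescence in the same wells.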

[7] = qHTS assay to identify small molecule antagonists of the sonic hedgehog signaling (Shh) pathway - cell viability counter screen (AID 1259367); note: nearly all actives have a fitted effect of over 55% in size
In short: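 Fluorescence read-out (CellTiter-Fluor, 1 hr at 37C) taken after 23 hr compound treatment of 3T3 Gli1-Luc cells stimulated with conditioned medium. Cells were seeded at 2,000 per well and pre-incubated 4 hr.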

[8] = qHTS assay to identify small molecule agonists of the sonic hedgehog signaling (Shh) pathway (AID 1259368; calls by dose curve; note: series mostly up to about 92 µM; nearly all actives have a fitted effect of over 15% in size)
In short: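 Quantitative high-throughput format using a Gli1-driven firefly luciferase reporter line derived from NIH/3T3 cells. After a 24 hr compound treatment at 37 C and 5% CO2, luminescence reported Gli1 response element activity.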

[9] = qHTS assay to identify small molecule antagonists of the sonic hedgehog signaling (Shh) pathway (AID 1259369; calls by dose curve; note: nearly all actives have a fitted effect of over 45% in size; note: potency is the fitted concentration of half-maximal effect)
In short: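 Stable Gli1-Luc reporter NIH/3T3 clone; quantitative HTS in stimulated mode with conditioned medium. Luminescence measured after 24hr compound treatment at 37 C.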

[10] = target: Estrogen receptor beta (Homo sapiens) (UniProt Q92731); assay: qHTS assay to identify small molecule antagonists of the estrogen receptor beta (ER-beta) signaling pathway (AID 1259378; active = well fitted inhibition curve with a large enough effect in the signal ratio in the repeat runs, not every such curve was filed as active; the % refers to the signal ratio)
Estrogen receptor beta (Homo sapiens), sequence (Q92731 whole entry, looked up): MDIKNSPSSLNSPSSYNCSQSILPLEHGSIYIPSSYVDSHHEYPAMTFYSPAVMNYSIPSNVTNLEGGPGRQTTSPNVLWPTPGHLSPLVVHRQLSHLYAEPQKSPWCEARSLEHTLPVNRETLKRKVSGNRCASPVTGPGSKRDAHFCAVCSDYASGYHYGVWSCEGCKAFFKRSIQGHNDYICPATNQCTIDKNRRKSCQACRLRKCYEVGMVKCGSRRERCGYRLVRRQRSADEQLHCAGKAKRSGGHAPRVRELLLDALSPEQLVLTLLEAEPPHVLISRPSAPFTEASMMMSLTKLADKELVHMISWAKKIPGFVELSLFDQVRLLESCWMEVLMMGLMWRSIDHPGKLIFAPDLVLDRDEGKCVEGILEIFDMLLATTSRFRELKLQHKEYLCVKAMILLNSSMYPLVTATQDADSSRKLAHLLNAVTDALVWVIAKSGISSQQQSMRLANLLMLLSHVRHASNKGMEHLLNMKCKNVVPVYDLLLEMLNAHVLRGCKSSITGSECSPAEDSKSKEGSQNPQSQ
In short: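 ER-beta-UAS-bla HEK293T cells in 2% charcoal-stripped FBS medium treated with compound plus 1nM final 17-beta-estradiol for 16 hr at 37C. Beta-lactamase reporter read by FRET substrate fluorescence after 2 hours at room temperature.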

[11] = qHTS assay to identify small molecule agonists of the androgen receptor (AR) signaling pathway in the presence of an antagonist - cell viability counter screen (AID 1259379); note: nearly all actives have a fitted effect of over 25% in size; note: potency is the fitted concentration of half-maximal effect
In short: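 Nilutamide-containing (3.0uM final) MDA-kb2 cultures, 3,000 cells/well, were treated with compounds across 15 concentrations. After 16 hr at 37C with no CO2, cell viability was determined by CellTiter-Fluor fluorescence in the luciferase assay wells.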

[12] = qHTS assay to identify small molecule agonists of the estrogen receptor beta (ER-beta) signaling pathway - cell viability counter screen (AID 1259380); note: nearly all actives have a fitted effect of over 30% in size; note: potency is the fitted concentration of half-maximal effect
In short: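 Steps: plate ER-beta-UAS-bla HEK293T cells, rest 6 hr; add compounds in DMSO; incubate 16 hr at 37C, 5% CO2; add FRET substrate 2 hr; add CellTiter-Glo, wait 30 min at room temperature; read luminescence.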

[13] = target: Androgen receptor (Homo sapiens) (UniProt P10275); assay: qHTS assay to identify small molecule agonists of the androgen receptor (AR) signaling pathway in the presence of an antagonist (AID 1259381; calls by dose curve; note: nearly all actives have a fitted effect of over 15% in size; note: potency is the fitted concentration of half-maximal effect)
In short: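 Reporter-gene luminescence from MDA-kb2 cells exposed 16hr at 37C (0% CO2) to 15-point compound titrations with 3.0uM final nilutamide as AR antagonist.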

[14] = target: Estrogen receptor (Homo sapiens) (UniProt P03372); assay: qHTS assay to identify small molecule agonists of the estrogen receptor alpha (ER-alpha) signaling pathway in the presence of an antagonist (AID 1259383; calls by dose curve; note: top concentration of the series differs between compounds; nearly all actives have a fitted effect of over 15% in size)
Estrogen receptor (Homo sapiens), sequence (P03372 whole entry, looked up): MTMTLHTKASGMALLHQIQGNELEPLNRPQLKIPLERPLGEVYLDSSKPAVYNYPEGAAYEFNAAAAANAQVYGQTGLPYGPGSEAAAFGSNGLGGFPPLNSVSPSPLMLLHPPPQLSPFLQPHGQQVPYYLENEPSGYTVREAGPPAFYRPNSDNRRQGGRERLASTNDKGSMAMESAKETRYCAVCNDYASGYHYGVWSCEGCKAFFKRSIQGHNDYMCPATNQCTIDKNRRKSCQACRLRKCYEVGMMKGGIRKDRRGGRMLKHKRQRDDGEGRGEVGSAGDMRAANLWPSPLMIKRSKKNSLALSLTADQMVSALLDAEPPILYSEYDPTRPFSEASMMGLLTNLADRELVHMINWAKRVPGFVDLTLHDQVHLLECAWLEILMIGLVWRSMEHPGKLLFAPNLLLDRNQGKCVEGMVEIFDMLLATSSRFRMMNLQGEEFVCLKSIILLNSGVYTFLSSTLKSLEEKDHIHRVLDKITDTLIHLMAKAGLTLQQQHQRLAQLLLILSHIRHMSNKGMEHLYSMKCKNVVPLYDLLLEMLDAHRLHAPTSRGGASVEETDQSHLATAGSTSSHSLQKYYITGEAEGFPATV
In short: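 Readout was ERE-driven luciferase luminescence in VM7Luc4E2 cells, which express full-length ER-alpha endogenously. Compounds were tested at 15 concentrations for 22hr alongside 10.0nM ICI-182,780 (final concentration).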

[15] = qHTS assay to identify small molecule agonists or antagonists of the thyroid stimulating hormone receptor (TSHR) signaling pathway - wild type cell line counter screen (AID 1259384; calls by dose curve)
In short: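 Wild-type Hek293 cells, 800/well, 18 h at 37C, then compound with Ro20-1724 for 30 min RT. cAMP by HTRF (cAMP-d2/anti-cAMP cryptate), 1 h RT, fluorescence read. 15 concentrations, triplicates.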

[16] = target: Estrogen receptor (Homo sapiens) (UniProt P03372); assay: qHTS assay to identify small molecule antagonists of the estrogen receptor alpha (ER-alpha) signaling pathway using the BG1 cell line in the presence of 0.1 nM 17-beta-estradiol (AID 1259244); note: nearly all actives have a fitted effect of over 50% in size; note: potency is the fitted concentration of half-maximal effect
In short: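 Reporter is a stably transfected luciferase under four estrogen responsive elements in VM7Luc4E2 cells expressing native full-length ER-alpha; inhibition of 0.1 nM (final) 17beta-estradiol-driven signal over 22 h is read by luminescence.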

[17] = target: Estrogen receptor beta (Homo sapiens) (UniProt Q92731); assay: qHTS assay to identify small molecule agonists of the estrogen receptor beta (ER-beta) signaling pathway (AID 1259377; active = well fitted activation curve with a large enough effect in the signal ratio in the repeat runs, not every such curve was filed as active; the % refers to the signal ratio)
In short: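 ER-beta-UAS-bla HEK293T (GripTite) cells carrying a UAS-driven beta-lactamase reporter, in medium with 2% charcoal-stripped FBS, were exposed to compounds for 16 hr at 37C; LiveBLAzer B/G FRET substrate was then added and fluorescence read after 2 hours at room temperature.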

[18] = qHTS assay to identify small molecule antagonists of the estrogen receptor beta (ER-beta) signaling pathway - cell viability counter screen (AID 1259382); note: series mostly up to about 92 µM; nearly all actives have a fitted effect of over 55% in size
In short: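 Viability is scored by CellTiter-Glo luminescence (30 min, room temperature) in ER-beta-UAS-bla HEK293T wells already read for reporter fluorescence. Compound exposure lasts 16 hr at 37C alongside 1nM 17-beta-estradiol in charcoal-stripped serum medium.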

[19] = qHTS assay to identify small molecule antagonists of the estrogen receptor alpha (ER-alpha) signaling pathway using the BG1 cell line in the presence of 0.1 nM 17-beta-estradiol - cell viability counter screen (AID 1259241); note: nearly all actives have a fitted effect of over 40% in size
In short: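 VM7Luc4E2 cells (endogenous ER-alpha, 4×ERE-luciferase), hormone-starved 5 days in charcoal-stripped FBS, were treated with compounds plus 0.1 nM 17beta-estradiol for 22 hr at 37C; viability read in same wells as CellTiter-Fluor live-cell protease fluorescence.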

[20] = qHTS assay to identify small molecule phospholipidosis (PLD) inducers (AID 1259344; active = well fitted curve in the direction sought with a large enough effect; an effect the other way counts as inactive or inconclusive)
In short: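 Read-out is LipidTOX Red fluorescence (ex 595/em 615) imaged in HepG2 cells after 24 h compound exposure at 37 C, with Hoechst nuclear counterstain (ex 352/em 461) allowing per-cell normalisation.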

| SMILES | Potency [1] | Potency [2] | Potency [3] | Potency [4] | outcome [5] | Potency [6] | Potency [7] | Potency [8] | Potency [9] | Potency [10] | Potency [11] | Potency [12] | Potency [13] | Potency [14] | outcome [15] | Potency [16] | Potency [17] | Potency [18] | Potency [19] | Potency [20] |
| --- | --- | --- | --- | --- | --- | --- | --- | --- | --- | --- | --- | --- | --- | --- | --- | --- | --- | --- | --- | --- |
| NC(=O)c1ccccc1C(N)=O | 49.2 µM (active) | inactive | inactive | inactive | inactive | inactive | inactive | inactive | inactive | inactive | inactive | 61.4 µM (active) | inactive | inactive | inactive | – | – | – | – | – |
| CCCC1CCCC(=O)O1 (centres undefined) | inactive | inactive | – | inactive | – | inactive | inactive | inactive | inactive | inactive | inactive | inactive | – | inactive | inactive | inactive | inactive | inactive | – | – |
| O=C(O)CNc1ccccc1 | inactive | – | – | inactive | inactive | inactive | inactive | inactive | inactive | – | inactive | inactive | – | – | inactive | – | – | inactive | – | – |
| Nc1ccc(F)cc1F | inactive | inactive | inactive | inactive | inactive | inactive | inactive | inactive | inactive | inactive | inactive | inactive | inactive | inactive | inactive | – | inactive | inactive | – | – |
| CCN(CC)CC(=O)OCC(=O)[C@@]1(O)CC[C@H]2[C@@H]3CCC4=CC(=O)CC[C@]4(C)[C@H]3[C@@H](O)C[C@@]21C | inactive | inactive | inactive | inactive | inactive | inactive | inactive | inactive | inactive | – | inactive | inactive | 0.211 µM (active) | inactive | inactive | inactive | inactive | inactive | – | – |
| O=C(O)c1cccc(C(=O)O)c1C(=O)O | inactive | – | inactive | inactive | – | inactive | inactive | inactive | inactive | – | inactive | 13.8 µM (active) | inactive | inactive | inactive | inactive | – | – | – | – |
| Cc1cc(N)n(-c2ccccc2)n1 | inactive | inactive | – | 27.3 µM (active) | inactive | inactive | inactive | inactive | inactive | inactive | inactive | inactive | – | – | inactive | inactive | inactive | inactive | – | – |
| C/C(=C\C(C)CC(C)CC(C)C)C1CC(=O)OC1=O (centres undefined) | inactive | inactive | – | inactive | – | inactive | inactive | inactive | inactive | – | inactive | – | – | – | inactive | inactive | inactive | inactive | – | – |
| Nc1cccc2c(=O)[nH][nH]c(=O)c12 | inactive | inactive | – | inactive | inactive | inactive | inactive | inactive | inactive | – | inactive | 24.5 µM (active) | – | inactive | inactive | inactive | – | – | – | – |
| Cc1ccc(NC(=O)c2ccc(CN3CCN(C)CC3)cc2)cc1Nc1nccc(-c2cccnc2)n1 | inactive | inactive | – | inactive | inactive | – | – | inactive | 2.66 µM (active) | – | inactive | – | inactive | – | inactive | – | – | inactive | – | – |
| O=P(c1ccccc1)(c1ccccc1)c1ccccc1 | inactive | inactive | – | inactive | inactive | inactive | inactive | inactive | inactive | – | inactive | inactive | – | – | inactive | – | – | inactive | – | – |
| COc1cc(C)c(Cc2cnc(N)nc2N)cc1OC | – | inactive | – | inactive | – | inactive | inactive | inactive | – | – | inactive | inactive | – | inactive | – | inactive | – | inactive | inactive | inactive |
| CC(C)(C(=O)O)c1ccc(C(O)CCCN2CCC(C(O)(c3ccccc3)c3ccccc3)CC2)cc1 (centres undefined) | inactive | inactive | – | inactive | inactive | inactive | inactive | inactive | inactive | inactive | – | inactive | – | inactive | inactive | inactive | – | inactive | – | inactive |
| CCOc1ccc2c(c1)C(C)CC(C)(C)N2 (centres undefined) | – | inactive | inactive | inactive | inactive | inactive | inactive | inactive | inactive | inactive | inactive | inactive | inactive | – | inactive | – | inactive | inactive | inactive | – |
| COc1cc(CNC(=O)CCCC/C=C/C(C)C)ccc1O | inactive | inactive | – | inactive | inactive | inactive | inactive | inactive | inactive | – | inactive | – | – | inactive | inactive | 59.5 µM (active) | – | inactive | – | inactive |
| Oc1ccc(CCNCCCCCCNCCc2ccccc2)cc1O | inactive | inactive | – | inactive | inactive | 29.8 µM (active) | – | inactive | 9.44 µM (active) | – | – | inactive | – | inactive | inactive | – | – | – | – | inactive |
| O=c1[nH]nc(-c2ccc([N+](=O)[O-])o2)o1 | inactive | – | – | inactive | inactive | – | – | inactive | – | inactive | 54.5 µM (active) | inactive | – | inactive | inactive | – | – | inactive | – | – |
| O=C(O)c1cc(C(=O)O)c(C(=O)O)cc1C(=O)O | – | inactive | inactive | inactive | inactive | inactive | inactive | inactive | inactive | inactive | inactive | inactive | inactive | inactive | – | – | inactive | inactive | inactive | – |
